Only some compounds are listed: those with a hit (about 3.8% of all), similar ones and a draw of the others.
HT1080 IDH1KD tx = qHTS for induction of synthetic lethality in tumor cells producing 2HG: qHTS for the HT-1080-IDH1KD cell line | HT-1080 IDH1 knockdown viability, ATP luminescence, 48 h | Potency, µM (top dose mostly 46.1 µM), for the others: at the top dose activity, negative = toxicity, most hits filed as cytotoxic | actives 2% (n = 360,000);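 further: 0% = DMSO wells and -100% = cell-free medium wells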
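HT-1080-IDH1KD cells (IDH1 knocked down), 750/well in RPMI with 5% FBS, treated with compound 48 h at 37 degrees C. Viability by CellTiter-Glo luminescence, normalised to DMSO and no-cell wells; concentration-response curves classed.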
S2 tox = Viability Counterscreen for Primary qHTS for Inhibitors of ATXN expression | AID 651635, 2014 | Potency, µM (top dose mostly 56.7 µM), actives largely listed as cytotoxic | actives 0.49% (n = 400,000) | S2 cells (HEK-293 line with an ATXN2-luciferase reporter) viability, CellTiter-Fluor protease fluorescence, 24 h; further: nearly all actives have a fitted effect of over 40% in size
HT1080-NT tox = qHTS for induction of synthetic lethality in tumor cells producing 2HG: qHTS for the HT-1080-NT fibrosarcoma cell line | actives 1.6% (n = 360,000) | Potency, µM (highest dose often 46.1 µM), inactives show top-dose activity, negative = less viability, usual class: cytotoxic | AID 686970, 2013 | HT-1080-NT fibrosarcoma viability, CellTiter-Glo ATP luminescence, 48 h;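 further: NT is the 2HG producing partner of a matched IDH1 knockdown line; 0% = DMSO-treated cells and -100% = media-only wells without cells; nearly all actives have a fitted effect of over 55% in size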
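Fibrosarcoma NT cells, 750 per well in 5% FBS RPMI, were exposed to compound for 48 hours. Viability: CellTiter-Glo luminescence.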
HepG2 viability = qHTS for Inhibitors of TGF-b: Cytotox Counterscreen | HepG2 CAGA-GFP viability, ATP luminescence, 18 h | Potency, µM (doses to about 46.1 µM), inactives show at the highest dose activity change, negative = cytotoxicity, most hits filed as cytotoxic | actives 0.76% (n = 410,000)
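CellTiter-Glo luminescence gave cytotoxicity after 18 hours at 37 degrees C. The cells were HepG2 CAGA-GFP in 1% FBS DMEM, stimulated with 500 pg/mL TGF-beta after compound addition. %Activity was normalised to no-cell wells (complete cell-killing) and DMSO (no toxicity), and curves were fitted and classified.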
ATXN2 expr inh = Primary qHTS for Inhibitors of ATXN expression. HEK-293 ATXN2-luciferase reporter, luminescence, 24 h. Potency, µM (highest dose often 57 µM), for inactives: top-dose activity change, negative = inhibition, hits mostly inhibitors. actives 0.72% (n = 360,000). AID 1745845, 2022; further: on the % scale 0 is the no-effect control and ±100 the full control effect; nearly all actives have a fitted effect of over 55% in size
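qHTS (up to 57 uM final) was run with 24 h compound exposure of reporter cells at 37 °C. Each well was multiplexed: SteadyGlo luminescence measured ATXN2-luciferase expression after a fluorogenic Gly-Phe-AFC viability readout (25 uM final).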
TGFb SMAD3 inh = qHTS for Inhibitors of TGF-b | AID 588855, 2011 | HepG2 CAGA-GFP TGF-b/SMAD3 reporter, GFP fluorescence, 18 h; TGF-beta stimulated, 500 pg/mL final | actives 1.2% (n = 410,000) | Potency, µM (titrated, usually from 46.1 µM), for the others: at the top dose activity, negative = inhibition, actives largely listed as inhibitors; further: on the % scale 0 is the no-effect control and ±100 the full control effect; nearly all actives have a fitted effect of over 65% in size
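Read-out: total well GFP (ex488/em500-530) summed from mean per-cell fluorescence. Cells: HEPG2 CAGA-GFP, 1% FBS DMEM, 18 h at 37 degrees C with 500 pg/mL final TGF-beta. Unstimulated wells served as the full-inhibition control; stimulated DMSO wells = 0%.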
Numbers without * were called inactive; i = inactive; ? = inconclusive; nt = no result given. The call rests on the fitted dose curve; in most records, active means well fitted curve in the direction sought with a large enough effect; inconclusive means small, poorly fitted or top-dose-only effect, or another doubt; inactive means no such curve, though single readings can be large; an effect the other way counts as inactive or inconclusive. Potency means the concentration at half of the fitted maximal effect.

SMILES | HT1080 IDH1KD tx | S2 tox | HT1080-NT tox | HepG2 viability | ATXN2 expr inh | TGFb SMAD3 inh
O=C(c1ccc(F)c(F)c1)N1CCOc2ccc(CN3CCN(Cc4ccccn4)CC3)cc2C1 | nt | i | nt | nt | nt | nt
NC(=S)N/N=C/c1ccc(-c2cc(Cl)ccc2Cl)o1 | ? | i | 3.2µM* | -40% | 6% | 10µM*
Cc1ccc(C(C)C)c(OCC(=O)Nc2c(C(=O)c3ccccc3)oc3ccccc23)c1 | nt | i | nt | -3% | 1% | 9%
Cc1cccc(Cc2c(C)nc3c(-c4ccccc4)c(C)[nH]n3c2=O)c1 | nt | ? | nt | -31% | 13µM* | 2.5µM*
Cc1ccc(S(=O)(=O)N2CCCN(C(C)c3nc4ccccc4c(=O)[nH]3)CC2)cc1 (configuration not stated) | -1% | i | -1% | -41% | nt | 14µM*
CCN1CCc2c(sc(NC(=O)c3ccc(S(=O)(=O)N(C)CC4CCCO4)cc3)c2C(N)=O)C1 (configuration not stated) | -10% | i | -3% | 0% | -16% | 3%
COc1ccc(CN2CSC(=S)N(Cc3ccc(OC)cc3)C2)cc1 | 0% | ? | -3% | 13µM* | nt | ?
CC(C)c1cc(C(C)C)c(S(=O)(=O)N2c3ccccc3[C@@]3(Br)C[C@H]4C(=O)N[C@@H](Cc5ccccc5)C(=O)N4[C@@H]23)c(C(C)C)c1 | -30% | i | -15% | -4% | 3% | 8.9µM*
C(=NNc1ccc2ccccc2n1)c1ccccn1 | 7.3µM* | 2µM* | 18µM* | -37% | -78% | ?
COc1ccc(Cl)cc1N(C)C(=O)Cn1cnc2sc(C)c(S(=O)(=O)N3CCN(c4ncccn4)CC3)c2c1=O | nt | i | nt | -18% | -5% | -6%
O=C(c1cc(-c2ccncc2)nc2ccccc12)N1CCN(c2ccccn2)CC1 | 5.6µM* | ? | 7.9µM* | -18% | -18% | 38%
C/C(=N\NC(=O)C1CCCN(S(=O)(=O)c2ccccc2)C1)c1ccccn1 (configuration not stated) | ? | ? | ? | -32% | 8.9µM* | -27%
Cc1ccc(C)c(N2C(=O)N(Cc3ccccc3C)c3ccccc3S2(=O)=O)c1 | nt | i | nt | -11% | 1% | -23%
CCOC(=O)c1c(-c2cccs2)csc1NC(C)=O | -14% | i | -10% | -21% | 2% | 0%
CC(C)n1cnc2c(Nc3cccc(Cl)c3)nc(NCCCO)nc21 | ? | ? | -14% | -15% | -34% | ?
COc1ccc(C2CC(c3ccccc3Br)=NN2c2ccc(S(N)(=O)=O)cc2)cc1 (configuration not stated) | ? | i | ? | 13µM* | ? | ?
NC(=O)N[C@@H](CCC(=O)O)C(=O)O | nt | i | nt | nt | -4% | nt
COc1ccc(C(=O)Nc2nnc(SCc3cc(=O)c4cccc(F)c4[nH]3)s2)cc1 | nt | nt | nt | -32% | nt | -7%
COCCNC(=O)C(=O)Nc1ccc2c(c1)N(S(=O)(=O)c1cccs1)CCC2 | 6.5µM* | ? | ? | -20% | -18% | -11%
O=C1Nc2ccccc2C1(c1ccc(O)cc1)c1ccc(O)cc1 | nt | i | nt | nt | 18% | nt
CCOC(=O)c1cnc2c(ccc3ccccc32)c1Nc1ccccc1OCC | nt | i | nt | -21% | 12% | -18%
Cc1ccc(C)c(N2C(=O)N(Cc3cc(=O)n4ccccc4n3)c3ccccc3S2(=O)=O)c1 | nt | i | nt | -30% | -34% | ?
CC(C)C(=O)N1CCN(c2ccc(NC(=O)c3ccc4c(c3)OCCO4)cc2Cl)CC1 | ? | 18µM* | ? | -34% | ? | -18%
COC(=O)C1CCCCN1Cc1nc(N2CCCN(C(C)=O)CC2)c2ccccc2n1 (configuration not stated) | nt | i | nt | nt | nt | nt
CCOC(=O)c1cc(=O)c2c(OCC(COc3cccc4oc(C(=O)OCC)cc(=O)c34)OC(=O)[C@@H](N)CCCCN)cccc2o1 | nt | i | nt | nt | 3% | nt
